# Bioassay records deposited in PubChem BioAssay by Broad Institute.
# C diff growth = C. difficile growth inhibition; growth activity, negative = inhibition, % at 16 µg/mL (by protocol); 86,000 compounds, 0.25% hits; AID 1259249; Clostridium difficile clinical isolate growth, OD600, 24 h; hits give low values;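 active = mean growth activity at or below -80% and every replicate also at or below -80%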;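 also: 0% = DMSO wells and -100% = levofloxacin 16 µg/mL wells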
# T cruzi growth-1 = inhibitors of T. cruzi proliferation; T. cruzi beta-gal in NIH3T3, GalScreen luminescence, 90 h; inhibition, % at 8.34 µM; 77,000 compounds, 5.9% hits;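 active = mean inhibition above about 93%, with at least 55% of replicates each passing it, limit read from the data, passing the limit was not always enough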
# Pf Dd2 inh = inhibitors of Plasmodium falciparum Dd2 growth | 94,000 compounds, 2.3% hits | P. falciparum Dd2 growth, SYBR Green, 72 h; hits give low values | activity change, % at 10 µM; in the data active = activity change below about -80%
# T cruzi growth-2 = Trypanosoma cruzi proliferation inhibition | shares compounds with T cruzi growth-1 | T. cruzi beta-gal in NIH3T3, GalScreen luminescence, 90 h | inhibition, % at 8.35 µM | 5,600 compounds, 72% hits | AID 651739;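 active = mean replicate inhibition above about 95% and at least 55% of replicates individually reaching it, limit read from the data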
# T cruzi growth-3 = Trypanosoma cruzi proliferation inhibition; shares compounds with T cruzi growth-1; T. cruzi beta-gal in NIH3T3, GalScreen luminescence, 90 h; inhibition, % at 2.09 µM; 5,600 compounds, 21% hits;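 active = mean inhibition above about 95%, with at least 55% of replicates also reaching it, limit read from the data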;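 also: plate controls were neutral control median for no effect and positive control median for full effect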
# 3T3 cytotox = cytotoxicity in mouse NIH/3T3 fibroblasts | shares compounds with T cruzi growth-1 | NIH/3T3 viability, CellTiter-Glo ATP luminescence, 90 h | cytotoxicity (signal decrease), % at 8.35 µM | 5,600 compounds, 14% hits | AID 651742;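 active = mean signal decrease across replicates above about 35% based on untreated-well scatter, with enough replicates individually passing, limit read from the data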;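 also: 0% = median of neutral control wells and 100% = median of positive control wells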
# NIH3T3 tox 2 = NIH/3T3 (mouse) viability loss; shares compounds with T cruzi growth-1; inhibition, % at 24.9 µM; NIH/3T3 viability, CellTiter-Glo ATP luminescence, 90 h; 5,600 compounds, 56% hits;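 active = mean loss of cell viability signal at or above a set limit, and enough replicates individually reaching it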;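 also: 0% = median of neutral control wells and 100% = median of positive control wells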
# * marks the source's active call; other numbers are inactive results; ? = inconclusive; / = not tested or not shown. Hits are enriched below; roughly 6.7% of the tested compounds scored in any of these assays.
SMILES,C diff growth,T cruzi growth-1,Pf Dd2 inh,T cruzi growth-2,T cruzi growth-3,3T3 cytotox,NIH3T3 tox 2
COc1cccc(S(=O)(=O)N2CC3(CN[C@@H](CO)c4[nH]c5cc(OC)ccc5c43)C2)c1,4,/,-70,/,/,/,/
CC(C)NC(=O)N1[C@@H](C#N)[C@H](c2ccc(C#CC3CC3)cc2)[C@@H]1CO,-9,104*,-43,105*,?,3,57*
Cc1noc(C)c1NC(=O)N(C)C[C@H]1Oc2ccc(NS(=O)(=O)c3ccc(Cl)cc3)cc2C(=O)N([C@@H](C)CO)C[C@H]1C,-6,-10,6,/,/,/,/
CO[C@@H]1CN(C)C(=O)c2ccc(NC(=O)NC(C)C)cc2OC[C@@H](C)N(Cc2ccccn2)C[C@@H]1C,/,64,-12,/,/,/,/
N#C[C@@H]1[C@H](c2ccc(C#CC3CCCC3)cc2)[C@@H](CO)N1C(=O)Nc1ccc(F)cc1,-2,98*,-9,99*,95,2,107*
COc1cccc(NC(=O)N[C@@H]2CC[C@@H](CC(=O)NCc3ccccn3)O[C@H]2CO)c1,0,72,-15,/,/,/,/
C[C@@H]1CN([C@H](C)CO)C(=O)c2cc(NC(=O)Nc3ccccc3)ccc2O[C@H]1CN(C)Cc1ccccc1,8,-64,7,/,/,/,/
C[C@@H]1CCCCO[C@@H](CN(C)C(=O)c2ccccc2)[C@H](C)CN([C@H](C)CO)C(=O)c2cc(NC(=O)Nc3ccc4c(c3)OCO4)ccc2O1,12,57,-37,/,/,/,/
C[C@@H]1CCCCO[C@@H](CN(C)C(=O)Nc2cccc3ccccc23)[C@H](C)CN([C@@H](C)CO)C(=O)c2cc(NS(=O)(=O)c3ccc(F)cc3)ccc2O1,-2,105*,-36,101*,66,7,3
C[C@@H]1CCCCO[C@H](CN(C)Cc2ccc(Cl)c(Cl)c2)[C@H](C)CN([C@@H](C)CO)C(=O)c2cc(NC(=O)Nc3ccc4c(c3)OCO4)ccc2O1,5,101*,-86*,96*,117*,19,-1
CC(C)NC(=O)N1CCCCN2[C@H](CO)[C@@H](c3ccc(C#C[C@@H](C)O)cc3)[C@H]2C1,1,47,19,/,/,/,/
C[C@@H]1CN([C@@H](C)CO)C(=O)c2cccc(NC(=O)Nc3ccc4c(c3)OCO4)c2O[C@H]1CN(C)Cc1ccc(C(=O)Nc2ccccc2N)cc1,/,115*,-85*,110*,?,16,30*
C[C@@H]1CN([C@H](C)CO)S(=O)(=O)c2ccc(C3=CCCC3)cc2O[C@H]1CN(C)C(=O)c1ccc(F)cc1,-3,/,-32,/,/,/,/
Cc1ccc(-c2ccc([C@@H]3[C@@H](CO)N4CCCCN(S(=O)(=O)c5cccc(C)c5)C[C@H]34)cc2)cc1,64,107*,-24,101*,115*,54*,104*
C[C@@H]1CN([C@H](C)CO)S(=O)(=O)c2ccc(C3=CCCC3)cc2O[C@@H]1CN(C)Cc1ccccc1F,-2,103*,-70,99*,105*,4,107*
COc1ccccc1C(=O)N1C[C@H]2[C@@H](c3ccccc31)[C@@H](CO)N2Cc1ccc(F)cc1,5,7,8,/,/,/,/
C[C@@H]1CCCCO[C@H](CN(C)S(=O)(=O)c2ccc(Cl)cc2)[C@@H](C)CN([C@@H](C)CO)C(=O)c2cc(NS(=O)(=O)c3cccs3)ccc2O1,-1,110*,/,113*,70,7,3
C[C@H]1CN([C@@H](C)CO)C(=O)c2c(c3ccccc3n2C)-c2ccccc2CO[C@@H]1CN(C)C(=O)Nc1ccc(F)cc1,10,31,-37,/,/,/,/
COc1ccccc1CN1C[C@H](C)[C@H](OC)CN(C)C(=O)c2cc(NC(C)=O)ccc2OC[C@@H]1C,/,-24,13,/,/,/,/
C[C@H]1CN([C@@H](C)CO)C(=O)c2cc(C#Cc3ccccc3F)cnc2O[C@@H]1CN(C)C(=O)Cc1cccnc1,-5,/,-49,/,/,/,/
C[C@@H]1CN([C@@H](C)CO)C(=O)c2cc(NC(=O)NC3CCCCC3)ccc2O[C@H]1CN(C)S(=O)(=O)c1ccc(F)cc1,-3,20,10,/,/,/,/
